From PubChem BioAssay (EPA / NIEHS)
Where “and” joins values, the source holds several entries; their conditions need not be identical. Identical values can stand only once. Some structures have more than one record in an assay (separate samples or runs), and their calls can disagree. Calls of active or inactive are those of the source. Rule for the calls: active = hit-call score of the fitted dose curve at least 0.9, where 1 is the maximum; inactive = score below 0.9.

Molecular target: Cellular tumor antigen p53 (Homo sapiens) (UniProt P04637)
Assay: ATG_p53_CIS: Attagene CIS-FACTORIAL HepG2 Assay for human p53 Transcription Factor (AID 2282994)
Conditions: HepG2 p53 cis-element reporter, Attagene mRNA; actives raise or lower the signal
Experimental: ATG_CIS is a cell-based, multiplexed-readout assay that uses HepG2, a human liver cell line, with measurements taken at 24 hours after chemical dosing in a 24-well plate.ATG_p53_CIS is one of 52 assay component(s) measured or calculated from the ATG_CIS assay. It is designed to make measurements of mRNA induction, a form of inducible reporter, as detected with fluorescence intensity signals by Reverse transcription polymerase chain reaction (RT-PCR) and Capillary electrophoresis technology.Data from the assay component ATG_p53_CIS was analyzed into 1 assay endpoint. This assay endpoint, ATG_p53_CIS, was analyzed with bidirectional fitting relative to DMSO as the negative control and baseline of activity. Using a type of inducible reporter, measures of mRNA for gain or loss-of-signal activity can be used to understand the reporter gene at the transcription factor-level as they relate to the gene TP53. Furthermore, this assay endpoint can be referred to as a primary readout, because this assay has produced multiple assay endpoints where this one serves a reporter gene function. To generalize the intended target to other relatable targets, this assay endpoint is annotated to the dna binding intended target family, where the subfamily is tumor suppressor.
Human liver HepG2 cells are transiently transfected with multiple reporter transcription units (MRTUs) in 6-well plates using FuGene 6 reagent (Roche; 3 ml FuGene/1 mg DNA). The MRTU constructs are regulated by a cis-regulating element (promoter). […] A major difference between the CIS and TRANS system is that in CIS activities of endogenous TFs are measured, whereas the TRANS assay evaluates changes in activities of exogenous, chimeric NR-Gal4 proteins. […] At the end of 24 hour incubation, total RNA was isolated using TriZol reagent (Invitrogen). The isolated RNA is then reverse-transcribed using oligo(dT) primer and Mo-MLV reverse transcriptase (Invitrogen) with DNAse I (Ambion) treatment for 30 min. The one-tenth of the produced cDNA was amplified by PCR using Taq DNA polymerase (Invitrogen) and two reporter sequence-specific primers. The PCR products were fluorescently labeled by primer extension with 6-arboxyfluorescein (6-FAM) 5'-labeled reporter sequence-specific primer (2 min at 95 C, 20 s at 68 C and 10 min at 72 C) and these products were digested with 5U of HpaI (New England Biolabs) for 2h at 37 C. The fragments were purified using Qiaquick PCR columns (Qiagen), analyzed on an ABI 3130xL genetic analyzer (Applied Biosystems) with peak positions identified by using a set of X-rhodamine (ROX)-labeled MapMarker1000 molecular weight standards (BioVentures). The raw capillary electrophoresis data was processed using Attagraph software (Attagene).

Sequence of Cellular tumor antigen p53 (Homo sapiens) (P04637 whole entry, looked up): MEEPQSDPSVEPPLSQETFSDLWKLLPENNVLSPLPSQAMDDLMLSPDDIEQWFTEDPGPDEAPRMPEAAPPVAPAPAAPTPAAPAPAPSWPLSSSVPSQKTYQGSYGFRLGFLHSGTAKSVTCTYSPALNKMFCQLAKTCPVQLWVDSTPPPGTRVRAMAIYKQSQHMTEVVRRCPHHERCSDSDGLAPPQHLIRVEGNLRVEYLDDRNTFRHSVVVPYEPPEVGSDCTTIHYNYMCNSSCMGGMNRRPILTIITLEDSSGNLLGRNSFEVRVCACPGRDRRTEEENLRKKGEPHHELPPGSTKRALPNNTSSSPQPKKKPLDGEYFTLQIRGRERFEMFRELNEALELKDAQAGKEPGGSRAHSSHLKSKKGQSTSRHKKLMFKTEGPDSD

SMILES	outcome	AC50
COC(=O)c1ccccc1C(=O)O	inactive	
COC(=O)c1ccc(I)cc1S(=O)(=O)NC(=O)Nc1nc(C)nc(OC)n1	inactive	
CC(C)CCCCCCc1ccc(O)cc1	inactive	20.1 µM (active) and 20.3 µM (active)
CC1(C)C(C=C(Cl)Cl)C1C(=O)OCc1cccc(Oc2ccccc2)c1 (stereo not given)	inactive	
Oc1ccc(C(c2ccc(O)cc2)C(Cl)(Cl)Cl)cc1	inactive	
CCNc1nc(N)nc(Cl)n1	inactive	
C[C@]12C[C@H](O)[C@H]3[C@@H](CCC4=CC(=O)CC[C@@]43C)[C@@H]1CC[C@@H]2C(=O)CO	inactive	
CC(=O)S[C@@H]1CC2=CC(=O)CC[C@]2(C)[C@H]2CC[C@@]3(C)[C@@H](CC[C@@]34CCC(=O)O4)[C@H]12	inactive	27.6 µM (active) [middle of 4 runs]
N[C@@H](Cc1cc(I)c(Oc2ccc(O)c(I)c2)c(I)c1)C(=O)O	inactive	25.2 µM (active)
CCC(O)=C1C(=O)CC(C(=O)O)CC1=O (stereo not given)	inactive	
CCCOC(=O)c1ccc(C(=O)OCCC)nc1	inactive	
CCSC(=O)N(CC(C)C)CC(C)C	inactive	
CC(=O)[C@H]1CC[C@H]2[C@@H]3CCC4=CC(=O)CC[C@]4(C)[C@H]3CC[C@]12C	inactive	
CSC(=O)c1cccc2nnsc12	inactive	
CCCCOC(=O)[C@@H](C)Oc1ccc(Oc2ccc(C(F)(F)F)cn2)cc1	inactive	
CCOC(=O)c1ccc(O)cc1	inactive	
CC(C)(c1ccc(O)cc1)c1ccc(O)cc1	inactive	86.2 µM (active) and 100 µM (active) and 133 µM (active)
C#C[C@]1(O)CC[C@H]2[C@@H]3CCC4=CC(=O)CC[C@@H]4[C@H]3CC[C@@]21CC	inactive	

SMILES	outcome	AC50
CCOC(=O)COc1cc(-n2ncc(C(F)(F)F)c(C)c2=O)c(F)cc1Cl	inactive	
CCCN(CCC)C(=O)SCC	inactive	
CCN(Cc1c(F)cccc1Cl)c1c([N+](=O)[O-])cc(C(F)(F)F)cc1[N+](=O)[O-]	inactive	
CCC(C)OC(=O)N1CCCCC1CCO (stereo not given)	inactive	
CCCCC(CC)CN1C(=O)C2C3C=CC(C3)C2C1=O (stereo not given)	inactive	
CCOC(=O)[C@H](C)Oc1ccc(Oc2nc3ccc(Cl)cc3o2)cc1	inactive	
COc1nc(C)nc(NC(=O)NS(=O)(=O)c2ccccc2OCCCl)n1	inactive	
c1ccc(Nc2ccccc2)cc1	inactive	
CCOC(=O)NCCOc1ccc(Oc2ccccc2)cc1	inactive	
COC(=O)c1ccccc1S(=O)(=O)NC(=O)Nc1nc(OC(F)F)cc(OC(F)F)n1	inactive	
CCCCCCC(C)OC(=O)COc1nc(F)c(Cl)c(N)c1Cl (stereo not given)	inactive	
COC(=O)c1c(Cl)nn(C)c1S(=O)(=O)NC(=O)Nc1nc(OC)cc(OC)n1	inactive	
Cc1nn(C)c(Oc2ccccc2)c1C=NOCc1ccc(C(=O)OC(C)(C)C)cc1	inactive	
O=C(O)C1(C(=O)Nc2ccc(Cl)cc2Cl)CC1	inactive	
CCCOC(=O)NCCCN(C)C	inactive	
COC(=O)c1ccc(CNS(C)(=O)=O)cc1S(=O)(=O)NC(=O)Nc1nc(OC)cc(OC)n1	inactive	
CCCN(CCC)c1c([N+](=O)[O-])cc(C(F)(F)F)c(N)c1[N+](=O)[O-]	inactive	
COC(=O)c1cccc(C)c1S(=O)(=O)NC(=O)Nc1nc(OCC(F)(F)F)nc(N(C)C)n1	inactive	
